Source: PubChem BioAssay (Tox21)
Inconclusive results are not listed. Where a call stands in place of a potency, no number is given. Activity calls are given as the source filed them. Calls come from the whole dose curve; as a rule, active = well fitted activation curve with a large enough effect in the repeat runs; inconclusive = weak or mixed curves; inactive = flat fitted curve, though single readings scatter.

Experiment: A CellTox Green Cytotoxicity Assay to monitor cytotoxicity in HEK293 cells - 24 hour (AID 1224875); note: nearly all actives have a fitted effect of over 45% in size
Conditions: CellTox Green fluorescence; series mostly up to 76.8 µM
Description: National Center for Advancing Translational Sciences [NCATS]
NIH Chemical Genomics Center [NCGC]
U.S. Environmental Protection Agency [EPA]
National Institutes of Environmental Health Sciences [NIEHS]
National Toxicology Program [NTP]
Cell-based models are critical for drug discovery. Determining the natural cytotoxic effects resulting from test compounds is an essential research activity. A CellTox Green Cytotoxicity Assay to monitor cytotoxicity in real time of continues cell culture during 40 hours of the compound treatment was used to screen Tox21 10K library compounds in Hek293 cells. CellTox Green Cytotoxicity Assay is a nonlytic, homogeneous, biofluorescent method to measure cytotoxicity in cell culture after experimental manipulation. The assay system uses a proprietary asymmetric cyanine dye that is excluded from viable cells but preferentially stains the dead cell's DNA. […] Viable cells produce no appreciable increases in fluorescence. Therefore, the fluorescence signal produced by the binding interaction with dead cell DNA is proportional to cytotoxicity.
The mixture of Hek293 cell suspension and reagents were dispensed at 600cells/6 ul/well in 1536-well tissue culture treated black solid bottom plates using a Multidrop dispenser. After the assay plates were incubated at a 37 C/5% CO2 incubator for 5 hours, 23 nL of compounds dissolved in DMSO, positive and negative controls was transferred to the assay plate by a pintool work station. The plates were incubated at 37 C for 40 hours. The fluorescence intensity were measured at 0h, 8h, 16h, 24h, 32h and 40h time points using ViewLux plate reader during compound treatment.
Potency is the fitted concentration of half-maximal effect.

SMILES	Potency	activity change
COC(=O)C1=C(C)NC(C)=C(C(=O)OCC(C)=O)C1c1ccccc1[N+](=O)[O-] (stereo not given)	inactive	
CC12CCC(CC1=O)C2(C)C (stereo not given)	inactive	
Cc1nc(-c2ccc(OCC(C)C)c(C#N)c2)sc1C(=O)O	inactive	
c1cc(CN2CCCCC2)cc(OCCCNc2nc3ccccc3s2)c1	inactive	
COc1ccc(NC(C)=O)cc1	inactive	
Nc1[nH]c(=O)ncc1F	inactive	
OCc1ccccn1	inactive	
CC(C)=CC(=O)O	inactive	
O=c1[nH]c2ccccc2c(=O)n1CCCl	inactive	
CC(=O)c1ccc(C)cc1	inactive	
C[C@H](O)C(=O)Nc1c(I)c(C(=O)NC(CO)CO)c(I)c(C(=O)NC(CO)CO)c1I	inactive	
CN(C)CCn1nnnc1SCC1=C(C(=O)O)N2C(=O)[C@@H](NC(=O)Cc3csc(N)n3)[C@H]2SC1	inactive	
COc1cccc(OC)c1	inactive	
O=C(O)c1ccc[n+]([O-])c1	inactive	
CNC(=O)c1c(I)c(NC(=O)CCCCC(=O)Nc2c(I)c(C(=O)O)c(I)c(C(=O)NC)c2I)c(I)c(C(=O)O)c1I	inactive	
NC(=O)c1ncn([C@@H]2O[C@H](CO)[C@@H](O)[C@H]2O)c1O	19 µM (active)	
CC/C=C\C#N	inactive	
CC1(C)OC(=O)Nc2ccc(Br)cc21	inactive	
OC/C=C/c1ccccc1	inactive	
CCC(C(=O)NC(N)=O)c1ccccc1 (stereo not given)	inactive	

SMILES	Potency	activity change
O=Cc1ccccc1[N+](=O)[O-]	inactive	
CCCCN(CCO)CCO	inactive	
OCC(CO)(CO)COCC(CO)(CO)CO	inactive	
NC(N)=NS(=O)(=O)c1ccc(N)cc1	inactive	
CC(C)CCCC(C)NCCC(C)C (stereo not given)	inactive	
C=CCSCC1Nc2cc(Cl)c(S(N)(=O)=O)cc2S(=O)(=O)N1 (stereo not given)	inactive	
N#CCN(CC#N)CCN(CC#N)CC#N	inactive	
FC(F)(F)C(F)(F)C(F)(F)C(F)(F)C(F)(F)C(F)(F)C(F)(F)C(F)(F)C(F)(F)C(F)(F)F		-7.77% [at 6.97 µM, hits give high values] (inactive)
CCCCCCC(=O)OCC	inactive	
N#CC1(O)CCCCC1	inactive	
OC[C@H]1O[C@@H]2O[C@H]3[C@H](O)[C@@H](O)[C@@H](O[C@H]4[C@H](O)[C@@H](O)[C@@H](O[C@H]5[C@H](O)[C@@H](O)[C@@H](O[C@H]6[C@H](O)[C@@H](O)[C@@H](O[C@H]7[C@H](O)[C@@H](O)[C@@H](O[C@H]8[C@H](O)[C@@H](O)[C@@H](O[C@H]9[C@H](O)[C@@H](O)[C@@H](O[C@H]1[C@H](O)[C@H]2O)O[C@@H]9CO)O[C@@H]8CO)O[C@@H]7CO)O[C@@H]6CO)O[C@@H]5CO)O[C@@H]4CO)O[C@@H]3CO	inactive	
C#CC(O)C(CC)CCCC (stereo not given)	inactive	
CC(=O)NC(Cc1ccccc1)C(=O)O (stereo not given)	inactive	
Cc1ccc(N)cc1[N+](=O)[O-]	inactive	
CCCCCCCCCCCCCCCCCCOCC(O)CO (stereo not given)	inactive	
O=[N+]([O-])c1ccc(CCO)cc1	inactive	
CC(C)N1C(=O)c2ccccc2C1=O	inactive	
COC(=O)[C@H]1[C@H]2C[C@@H]3c4[nH]c5cc(OC)ccc5c4CCN3C[C@H]2C[C@@H](OC(=O)COc2ccc(OC)cc2)[C@@H]1OC	inactive	
OCCN1C[C@H](O)[C@@H](O)[C@H](O)[C@H]1CO	inactive	
COc1cc(C)cc(O)c1	inactive	
